In PubChem BioAssay (Tox21):
Inconclusive results are not listed. Calls of active or inactive are those of the source. Unless noted, calls follow the shape of the dose curve; as a rule, active = well fitted curve in the direction sought with a large enough effect in the repeat runs; inconclusive = weak or mixed curves; inactive = no such curve, though single readings can be large; an effect the other way counts as inactive or inconclusive.

What was measured:
[1] = A CellTox Green Cytotoxicity Assay to monitor cytotoxicity in HepG2 cells - 32 hour (AID 1224883); also: nearly all actives have a fitted effect of over 50% in size; also: potency is read from the fitted curve at half-maximal effect
Summary of the method: (§1)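 Fluorescent DNA-binding dye, 600 HepG2 cells/well, 5 h preincubation then compound in DMSO; same plates read at 0–40 h, 37 C.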

[2] = A CellTox Green Cytotoxicity Assay to monitor cytotoxicity in HEK293 cells - 8 hour (AID 1224884); also: nearly all actives have a fitted effect of over 35% in size; also: potency is read from the fitted curve at half-maximal effect
Summary of the method: (§2)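 Homogeneous no-lysis format: HEK293 cell suspension mixed with CellTox Green reagent, seeded, incubated 5 h at 37 C/5% CO2, then dosed by pintool with compound in DMSO.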

[3] = qHTS RealTime-Glo MT Cell Viability Assay in HepG2 cells - 16 hour (AID 1224885); also: nearly all actives have a fitted effect of over 50% in size; also: potency is read from the fitted curve at half-maximal effect
Summary of the method: (§3)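 HepG2 suspension premixed with RealTime-Glo reagents is plated at 600 cells per well and left 5 h at 37 C/5% CO2. Compounds in DMSO then go in, and bioluminescence reflecting viable cell number is recorded over 40 h.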

[4] = qHTS RealTime-Glo MT Cell Viability Assay in HEK293 cells - 24 hour (AID 1224886); also: nearly all actives have a fitted effect of over 50% in size; also: potency is read from the fitted curve at half-maximal effect; as to activity change, negative = cytotoxicity: top concentration of the series differs between compounds
Summary of the method: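 Reads taken at 0, 8, 16, 24, 32 and 40 h from the same wells. HEK293 cells (600/well) carried RealTime-Glo reagents from seeding, with compound added after a 5 h settle at 37 C.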

[5] = qHTS RealTime-Glo MT Cell Viability Assay in HEK293 cells - 8 hour (AID 1224887); also: nearly all actives have a fitted effect of over 50% in size; also: potency is read from the fitted curve at half-maximal effect; as to activity change, negative = cytotoxicity: top concentration of the series differs between compounds
Summary of the method: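 Measured as luminescence from the same continuously cultured HEK293 wells at successive time points (0, 8, 16, 24, 32, 40 h) after compound addition. Reagent present from seeding; dosing at 5 h; incubation 37 C.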

[6] = A CellTox Green Cytotoxicity Assay to monitor cytotoxicity in HEK293 cells - 16 hour (AID 1224888); also: nearly all actives have a fitted effect of over 35% in size; also: potency is read from the fitted curve at half-maximal effect
Summary of the method: as §2

[7] = qHTS RealTime-Glo MT Cell Viability Assay in HepG2 cells - 0 hour (AID 1224889); also: nearly all actives have a fitted effect of over 50% in size; also: potency is read from the fitted curve at half-maximal effect
Summary of the method: as §3

[8] = A CellTox Green Cytotoxicity Assay to monitor cytotoxicity in HepG2 cells - 8 hour (AID 1224890); also: nearly all actives have a fitted effect of over 45% in size; also: potency is read from the fitted curve at half-maximal effect
Summary of the method: as §1

[9] = qHTS assay to identify small molecule antagonists of the estrogen receptor alpha (ER-alpha) signaling pathway using the BG1 cell line in the presence of 0.1 nM 17-beta-estradiol - cell viability counter screen (AID 1259241); also: nearly all actives have a fitted effect of over 40% in size; also: potency is read from the fitted curve at half-maximal effect
Summary of the method: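 CellTiter-Fluor read (30 min, 37C) on ER-alpha/ERE-luc VM7Luc4E2 cells; 22 hr compound treatment; agonist 0.1 nM E2 final; same-well multiplex.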

[10] = qHTS assay to identify small molecule antagonists of the androgen receptor (AR) signaling pathway using the MDA cell line in the presence of 0.5 nM R1881 - cell viability counter screen (AID 1259242); also: nearly all actives have a fitted effect of over 45% in size; also: potency is read from the fitted curve at half-maximal effect
Summary of the method: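 Human breast carcinoma MDA-kb2 cells, cultured without CO2, receive compounds alongside 0.5 nM (final) R1881 agonist. After 16 hr at 37C, viability is taken as live-cell protease signal.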

[11] = qHTS assay to identify small molecule HDAC inhibitors - cell viability counter screen (AID 1259365)
Summary of the method: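 To flag cytotoxic hits, 1,500 wild-type HCT-116 cells per well, plated the day before, receive test compounds for 2hr at 37 C before CellTiter-Glo reagent and a luminescence read.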

[12] = qHTS assay to identify small molecule agonists of the sonic hedgehog signaling (Shh) pathway - cell viability counter screen (AID 1259366); also: nearly all actives have a fitted effect of over 50% in size; also: potency is read from the fitted curve at half-maximal effect
Summary of the method: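 Fluorescence from CellTiter-Fluor reports live cells in this counter screen. NIH/3T3-derived Gli1-Luc reporter cells receive test compounds for 24hr at 37C; reagent goes in at 23hr.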

[13] = qHTS assay to identify small molecule antagonists of the sonic hedgehog signaling (Shh) pathway - cell viability counter screen (AID 1259367); also: nearly all actives have a fitted effect of over 55% in size; also: potency is read from the fitted curve at half-maximal effect
Summary of the method: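 Cytotoxicity was assessed in parallel with Shh reporter activity by measuring live-cell protease fluorescence (CellTiter-Fluor) in NIH/3T3 cells stably carrying Gli1-Luc, treated with compound under conditioned medium stimulation for 23 hr plus 1 hr reagent incubation.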

[14] = qHTS assay to identify small molecule agonists of the sonic hedgehog signaling (Shh) pathway (AID 1259368; calls by dose curve;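 also: NIH/3T3-derived 3T3Gli1-Luc cells carrying a stable Gli1-driven firefly luciferase reporter; series mostly up to about 92 µM; nearly all actives have a fitted effect of over 15% in size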)
Summary of the method: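 Stable NIH/3T3 Gli1-Luc reporter clone; 24 hr cpd exposure after a 4 hr settling period; luminescence endpoint.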

[15] = qHTS assay to identify small molecule antagonists of the sonic hedgehog signaling (Shh) pathway (AID 1259369; calls by dose curve; also: nearly all actives have a fitted effect of over 45% in size; also: potency is read from the fitted curve at half-maximal effect)
Summary of the method: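 Gli1 transcriptional reporter (firefly Luc) in NIH/3T3 background, conditioned-medium activated. 24hr exposure, luminescence endpoint.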

[16] = target: Estrogen receptor (Homo sapiens) (UniProt P03372); assay: qHTS assay to identify small molecule antagonists of the estrogen receptor alpha (ER-alpha) signaling pathway using the BG1 cell line in the presence of 0.1 nM 17-beta-estradiol (AID 1259244); also: nearly all actives have a fitted effect of over 50% in size; also: potency is read from the fitted curve at half-maximal effect
Summary of the method: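 Seeding of stripped-serum-adapted VM7Luc4E2 cells, 24 h attachment, compound transfer, then 0.1 nM final 17beta-estradiol; after 22 h incubation, ONE-Glo reagent and luminescence reading.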

[17] = qHTS assay to identify small molecule HDAC inhibitors (AID 1259364);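 also: wild-type HCT-116 cells with endogenous class I/II HDAC activity; top concentration of the series differs between compounds; nearly all actives have a fitted effect of over 45% in size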
Summary of the method: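 After a 2 hr compound incubation (37C, 5% CO2), HCT-116 cells seeded at 1,500/well the day before received HDAC-Glo reagent; signal read as luminescence after 30 min at room temperature.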

[18] = target: Estrogen receptor beta (Homo sapiens) (UniProt Q92731); assay: qHTS assay to identify small molecule agonists of the estrogen receptor beta (ER-beta) signaling pathway (AID 1259377; active = well fitted activation curve with a large enough effect in the signal ratio in the repeat runs, not every such curve was filed as active; the % refers to the signal ratio; also: potency is read from the fitted curve at half-maximal effect)
Summary of the method: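 Screening used GripTite ER-beta-UAS-bla cells held in 2% charcoal-stripped FBS medium. After overnight (16 hr) compound incubation at 37C, beta-lactamase activity was detected with a FRET substrate by fluorescence.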

[19] = target: Androgen receptor (Homo sapiens) (UniProt P10275); assay: qHTS assay to identify small molecule antagonists of the androgen receptor (AR) signaling pathway using the MDA cell line in the presence of 0.5 nM R1881 (AID 1259243); also: nearly all actives have a fitted effect of over 50% in size
Summary of the method: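 Cells: MDA-kb2 (MMTV-luc). Stimulus: 0.5 nM R1881. Time: 16 hr, 37C, no CO2. Detection: ONE-Glo luminescence after 30 min at RT.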

[20] = qHTS assay to identify small molecule phospholipidosis (PLD) inducers (AID 1259344; active = well fitted curve in the direction sought with a large enough effect; an effect the other way counts as inactive or inconclusive)
Summary of the method: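 Cells (HepG2, 900 per well) attach for 4 h, receive LipidTOX Red and compound together, incubate 24 h at 37 C, are fixed 30 min with paraformaldehyde/Hoechst, then imaged at one site per well.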
% is scaled to controls: 0 for no effect and ±100 for the full control effect.

Estrogen receptor beta (Homo sapiens), sequence (Q92731 whole entry, looked up): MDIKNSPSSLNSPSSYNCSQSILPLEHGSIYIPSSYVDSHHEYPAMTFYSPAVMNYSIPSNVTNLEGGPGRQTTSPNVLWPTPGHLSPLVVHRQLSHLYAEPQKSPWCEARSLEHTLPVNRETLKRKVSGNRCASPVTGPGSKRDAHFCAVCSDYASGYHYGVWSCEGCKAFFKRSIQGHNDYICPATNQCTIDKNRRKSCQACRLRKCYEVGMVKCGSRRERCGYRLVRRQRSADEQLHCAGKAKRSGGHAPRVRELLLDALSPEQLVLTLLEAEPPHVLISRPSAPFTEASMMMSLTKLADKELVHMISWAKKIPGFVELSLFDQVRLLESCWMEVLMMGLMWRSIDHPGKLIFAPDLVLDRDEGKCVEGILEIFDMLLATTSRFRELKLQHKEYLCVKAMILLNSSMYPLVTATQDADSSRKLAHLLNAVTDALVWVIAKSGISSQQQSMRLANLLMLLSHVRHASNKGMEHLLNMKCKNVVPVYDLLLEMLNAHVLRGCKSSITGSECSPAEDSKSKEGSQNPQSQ
Estrogen receptor (Homo sapiens), sequence (P03372 whole entry, looked up): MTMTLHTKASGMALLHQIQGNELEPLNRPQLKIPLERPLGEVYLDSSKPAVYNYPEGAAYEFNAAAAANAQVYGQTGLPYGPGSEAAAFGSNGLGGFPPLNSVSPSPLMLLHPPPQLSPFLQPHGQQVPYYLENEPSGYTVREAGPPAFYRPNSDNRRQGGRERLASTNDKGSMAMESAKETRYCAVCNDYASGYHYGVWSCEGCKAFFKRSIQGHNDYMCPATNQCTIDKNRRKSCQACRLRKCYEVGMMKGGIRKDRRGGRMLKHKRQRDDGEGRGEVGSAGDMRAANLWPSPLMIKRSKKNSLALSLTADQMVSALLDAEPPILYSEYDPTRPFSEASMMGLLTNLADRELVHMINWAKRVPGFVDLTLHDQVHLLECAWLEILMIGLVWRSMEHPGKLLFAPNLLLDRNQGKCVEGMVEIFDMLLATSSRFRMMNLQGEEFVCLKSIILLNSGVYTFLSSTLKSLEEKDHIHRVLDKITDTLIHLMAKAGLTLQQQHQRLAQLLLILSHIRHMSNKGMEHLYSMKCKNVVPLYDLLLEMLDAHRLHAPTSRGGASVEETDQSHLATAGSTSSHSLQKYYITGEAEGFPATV
Androgen receptor (Homo sapiens), sequence (P10275 whole entry, looked up): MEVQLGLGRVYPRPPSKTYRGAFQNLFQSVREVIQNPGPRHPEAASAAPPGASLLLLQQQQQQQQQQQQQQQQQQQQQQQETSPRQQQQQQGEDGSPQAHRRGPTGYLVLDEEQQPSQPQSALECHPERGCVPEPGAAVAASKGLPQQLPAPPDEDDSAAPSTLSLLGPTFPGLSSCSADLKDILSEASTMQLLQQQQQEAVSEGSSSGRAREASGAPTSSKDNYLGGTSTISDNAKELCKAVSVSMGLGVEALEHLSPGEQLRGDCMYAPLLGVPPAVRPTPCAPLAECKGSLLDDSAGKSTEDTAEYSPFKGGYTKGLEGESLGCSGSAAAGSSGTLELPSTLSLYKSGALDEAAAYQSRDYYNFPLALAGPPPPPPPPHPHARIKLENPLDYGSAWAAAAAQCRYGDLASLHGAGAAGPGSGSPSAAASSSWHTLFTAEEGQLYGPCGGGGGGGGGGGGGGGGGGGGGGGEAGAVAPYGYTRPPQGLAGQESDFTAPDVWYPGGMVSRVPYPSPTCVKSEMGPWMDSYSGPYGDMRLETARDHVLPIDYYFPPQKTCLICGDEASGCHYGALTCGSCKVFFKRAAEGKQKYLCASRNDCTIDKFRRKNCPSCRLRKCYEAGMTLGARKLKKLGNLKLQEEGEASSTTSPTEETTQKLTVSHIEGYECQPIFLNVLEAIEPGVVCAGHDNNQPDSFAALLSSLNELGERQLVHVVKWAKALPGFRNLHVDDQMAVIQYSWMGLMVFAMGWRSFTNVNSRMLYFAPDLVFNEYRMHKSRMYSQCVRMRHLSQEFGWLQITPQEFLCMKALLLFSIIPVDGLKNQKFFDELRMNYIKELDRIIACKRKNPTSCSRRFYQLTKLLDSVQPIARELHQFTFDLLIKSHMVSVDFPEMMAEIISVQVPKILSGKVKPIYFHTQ

CC(C)(C)OO
inactive: Potency [1] | Potency [2] | Potency [3] | Potency [4] | Potency [5] | Potency [6] | Potency [7] | Potency [8] | Potency [9] | Potency [10] | Potency [11] | Potency [12] | Potency [13] | Potency [14] | Potency [15]

[Hg+2].[I-].[I-]
active: Potency [1] 7.76 µM | Potency [2] 49 µM | Potency [3] 11 µM | Potency [4] 3.09 µM | Potency [5] 6.16 µM | Potency [6] 43.6 µM | Potency [7] 24.5 µM | Potency [8] 15.5 µM | Potency [9] 30.6 µM | Potency [12] 2.43 µM | Potency [13] 4.33 µM | Potency [15] 0.545 µM
inactive: Potency [14]

CCOC(=O)OC1=C(c2cc(C)ccc2C)C(=O)NC12CCC(OC)CC2 (configuration not stated)
inactive: Potency [1] | Potency [2] | Potency [3] | Potency [4] | Potency [5] | Potency [6] | Potency [7] | Potency [8] | Potency [9] | Potency [16] | Potency [17] | Potency [12] | Potency [13] | Potency [14]
active: Potency [15] 17.2 µM

CC(C)C(=O)Cl
inactive: Potency [1] | Potency [2] | Potency [3] | Potency [4] | Potency [5] | Potency [6] | Potency [7] | Potency [8] | Potency [9] | Potency [10] | Potency [11] | Potency [12] | Potency [13] | Potency [14] | Potency [15]

CCS(=O)(=O)c1cccnc1S(=O)(=O)NC(=O)Nc1nc(OC)cc(OC)n1
inactive: Potency [1] | Potency [2] | Potency [3] | Potency [4] | Potency [5] | Potency [6] | Potency [7] | Potency [8] | Potency [9] | Potency [10] | Potency [17] | Potency [11] | Potency [12] | Potency [13]

CC(C)[C@H](C(=O)OC(C#N)c1cccc(Oc2ccccc2)c1)c1ccc(OC(F)F)cc1 (some centres not stated)
inactive: Potency [1] | Potency [2] | Potency [3] | Potency [4] | Potency [5] | Potency [6] | Potency [7] | Potency [8] | Potency [9] | Potency [17] | Potency [11] | Potency [12] | Potency [14] | Potency [15] | Potency [18]

Brc1c(Br)c(Br)c(Oc2c(Br)c(Br)c(Br)c(Br)c2Br)c(Br)c1Br
inactive: cytotoxicity increase [1] 0.162% [at 15.8 µM] | cytotoxicity increase [2] -3.68% [at 15.8 µM] | activity change, negative = cytotoxic [3] 1.53% [at 15.8 µM] | activity change, negative = cytotoxicity [4] -0.0351% [at 15.8 µM] | activity change, negative = cytotoxicity [5] 4.64% [at 15.8 µM] | activity change [6] -4.12% [at 15.8 µM, hits give high values] | activity change, negative = cytotoxicity [7] 13.9% [at 15.8 µM] | cytotoxicity increase [8] -0.348% [at 15.8 µM] | activity change, negative = cytotoxicity [9] 5.06% [at 19 µM] | viability change, negative = cytotoxic [10] -0.43% [at 19 µM] | activity change, negative = inhibition [17] -0.806% [at 19 µM] | activity change, negative = cytotoxicity [11] 2.12% [at 19 µM] | viability change, negative = cytotoxic [12] -1.06% [at 19 µM] | viability change, negative = cytotoxic [13] 4.4% [at 19 µM] | activity change, negative = inhibition [15] 16.8% [at 19 µM] | activation [18] 9.23% [at 19 µM]

C=CCOC(N)=O
inactive: Potency [1] | Potency [2] | Potency [3] | Potency [4] | Potency [5] | Potency [6] | Potency [7] | Potency [8] | Potency [9] | Potency [10] | Potency [17] | Potency [11] | Potency [12] | Potency [13] | Potency [14] | Potency [15]

O=C(CCl)Nc1ccccc1
active: Potency [4] 43.6 µM | Potency [10] 61.1 µM | Potency [16] 61.1 µM | Potency [12] 12.2 µM | Potency [13] 27.3 µM
inactive: Potency [1] | Potency [2] | Potency [3] | Potency [5] | Potency [6] | Potency [7] | Potency [8] | Potency [11] | Potency [14] | Potency [15] | Potency [18]

CN(CCCC(=O)c1cccnc1)N=O
inactive: Potency [1] | Potency [2] | Potency [3] | Potency [4] | Potency [5] | Potency [6] | Potency [7] | Potency [8] | Potency [9] | Potency [19] | Potency [16] | Potency [17] | Potency [11] | Potency [12] | Potency [15]

O=C(CCCN1CCC2(CC1)C(=O)NCN2c1ccccc1)c1ccc(F)cc1
inactive: Potency [1] | Potency [2] | Potency [3] | Potency [6] | Potency [7] | Potency [8] | Potency [10] | Potency [12] | Potency [13] | Potency [14] | Potency [18]
active: Potency [4] 10.7 µM | Potency [5] 16.9 µM | Potency [16] 8.41 µM | Potency [15] 2.11 µM

CCCCCCCCCCCCCCC(Br)C(=O)O (configuration not stated)
inactive: Potency [2] | Potency [3] | Potency [4] | Potency [5] | Potency [6] | Potency [7] | Potency [8] | Potency [10] | Potency [16] | Potency [17] | Potency [11] | Potency [12] | Potency [13] | Potency [14] | Potency [15] | Potency [18]
active: Potency [1] 17.4 µM

O=CC(Br)(Br)Br
active: Potency [1] 38.8 µM | Potency [3] 48.8 µM | Potency [4] 2.45 µM | Potency [10] 43.1 µM | Potency [12] 24.3 µM | Potency [13] 60.9 µM | Potency [15] 24.3 µM
inactive: Potency [2] | Potency [5] | Potency [6] | Potency [7] | Potency [8] | Potency [16] | Potency [17] | Potency [11] | Potency [14] | Potency [18]

C[C@]12CC[C@@H]3c4ccc(OC(=O)N(CCCl)CCCl)cc4CC[C@H]3[C@@H]1CC[C@@H]2O
active: Potency [18] 0.266 µM
inactive: Potency [1] | Potency [2] | Potency [3] | Potency [4] | Potency [5] | Potency [6] | Potency [7] | Potency [8] | Potency [9] | Potency [20] | Potency [17] | Potency [11] | Potency [12] | Potency [13] | Potency [14] | Potency [15]

CCOP(=S)(OCC)OC(Cl)C(Cl)(Cl)Cl (configuration not stated)
inactive: Potency [1] | Potency [2] | Potency [3] | Potency [4] | Potency [5] | Potency [6] | Potency [7] | Potency [8] | Potency [9] | Potency [10] | Potency [17] | Potency [12] | Potency [13] | Potency [14] | Potency [15] | Potency [18]
